Compounds with a hit are over-represented: about 3.6% of the library has one in this group of screens.
TGFb SMAD3 inh: blocks TGF-b signaling; AID 588855; HepG2 CAGA-GFP TGF-b/SMAD3 reporter, GFP fluorescence, 18 h; TGF-beta stimulated, 500 pg/mL final; Potency, µM (titrated, usually from 46.1 µM), without a hit: at the highest dose activity, negative = inhibition, hits mostly inhibitors; actives 1.2% (n = 410,000); further: on the % scale 0 is the no-effect control and ±100 the full control effect; nearly all actives have a fitted effect of over 65% in size
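HEPG2 CAGA-GFP, 1000 cells/well; 2 h settle, 37 C; cpd via pin tool; TGF-b 500 pg/mL final; 18 h, 37 C; GFP imaging ex488/em500-530; %Activity normalised to -TGF-b and +DMSO controls; CRC fit, curve class.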
A549 tox: kills or reduces viability of A549 cells in Nrf2 counter-screen. A549 ARE-Fluc cells, CellTiter-Fluor viability, 18-24 h. Potency, µM (titrated, usually from 46 µM), for inactives: at the highest dose activity change, negative = cytotoxicity, actives largely listed as inhibitors. actives 0.16% (n = 390,000). AID 504648; further: on the % scale 0 is the no-effect control and ±100 the full control effect
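Cytotoxicity counterscreen: CellTiter-Fluor fluorescence was measured in A549 ARE_Fluc cells after 18-24 h of compound exposure in a concentration series. The subsequent BugLite luminescent read reports ARE-luciferase activity.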
HepG2 tox: HepG2 cytotoxicity, counter-screen for TGF-b inhibitors | HepG2 CAGA-GFP viability, ATP luminescence, 18 h | Potency, µM (titrated, usually from 46.1 µM), for inactives: at the highest dose activity change, negative = cytotoxicity, actives largely listed as cytotoxic | actives 0.76% (n = 410,000) | AID 588856
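CellTiter-Glo luminescence gave cytotoxicity after 18 hours at 37 degrees C. The cells were HepG2 CAGA-GFP in 1% FBS DMEM, stimulated with 500 pg/mL TGF-beta after compound addition. %Activity was normalised to no-cell wells (complete cell-killing) and DMSO (no toxicity), and curves were fitted and classified.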
Nrf2 activator: activates Nrf2 signaling; AREc32 ARE-luciferase reporter (MCF7-derived line), luminescence, 24 h; Potency, µM (top dose mostly 46.1 µM), without a hit: at the highest dose activation, usual class: activators; actives 0.31% (n = 410,000); AID 624171; further: % of control where 0% means no effect; nearly all actives have a fitted effect of over 65% in size
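Quantitative high-throughput format: AREc32 reporter cells, 1000 per well, received compound by pin transfer and were incubated 24 hr at 37 deg C, 5% CO2, before Steady-Glo luminescence detection.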
Nrf2 block: Nrf2 pathway inhibition; A549 ARE-Fluc reporter, luciferase luminescence, 18-24 h; Potency, µM (top dose mostly 46 µM), inactives show at the top dose activity change, negative = inhibition, actives largely listed as inhibitors; actives 2.1% (n = 360,000); AID 504444; further: on the % scale 0 is the no-effect control and ±100 the full control effect; nearly all actives have a fitted effect of over 60% in size
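Reporter: ARE-Fluc in A549. Exposure: 18-24 h, 37 °C, 5% CO2, 5% FBS OPTI-MEM. Readouts: fluorescent cytotoxicity (CellTiter-Fluor), then luminescent Nrf2 signal after BugLite.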
An asterisk follows results filed as active; ? = inconclusive; . = no result given. The call rests on the fitted dose curve; in most records, active means well fitted curve in the direction sought with a large enough effect; inconclusive means small, poorly fitted or top-dose-only effect, or another doubt; inactive means no such curve, though single readings can be large; an effect the other way counts as inactive or inconclusive. Potency means the concentration at half of the fitted maximal effect.

SMILES	TGFb SMAD3 inh	A549 tox	HepG2 tox	Nrf2 activator	Nrf2 block
COc1ccc(-n2c(-c3ccc(F)cc3)cnc2SCC(=O)NCc2ccco2)cc1	-1%	0%	-32%	7%	-13%
CCC(COC)Oc1cc(NCc2ccccc2)c2ncn(C(C)C)c2c1 (stereo unspecified)	?	?	-113%	-5%	18µM*
COc1ccc(-c2nnn(CC(=O)N3CCN(c4ccccc4OC)CC3)n2)cc1OC	-2%	-3%	7%	0%	-22%
O=C(OCC(=O)N1CCc2ccccc2C1)c1cc(=O)[nH]c2ccccc12	-6%	0%	-4%	1%	?
CCOc1ccc(CNC(=O)C2CCN(c3nnc(C)c4c(C)n(-c5ccc(C)cc5)nc34)CC2)cc1	?	10%	-107%	6%	?
CC1CCC2(CC1)NC(=O)N(CC(=O)Nc1ccc3c(c1)OCCCO3)C2=O (stereo unspecified)	18%	-6%	-8%	0%	0%
COc1cc(O)oc1C=Nc1ccc(C(=O)O)cc1	-3%	-7%	14µM*	0%	-1%
Cc1ccc(S(=O)(=O)N2CCN(C(=O)CSC3CCCC3)CC2)c(C)c1	-5%	-12%	-21%	-1%	26µM*
COc1cc(Nc2c3c(nc4ccccc24)CCC3)cc(OC)c1OC	?	?	-29%	7%	?
Cc1ccc(C2(C)CC(C)(C)N(C(=O)CSc3nnc(C)s3)c3ccccc32)cc1 (stereo unspecified)	?	?	-17%	-1%	21µM*
Cc1ccc(NNC(=O)C(O)(c2cccc(C(F)(F)F)c2)c2cccc(C(F)(F)F)c2)cc1	?	?	-114%	3%	23µM*
CCOC(=O)c1cc2c(ccn2C)n1CC(=O)N1CCC(Cc2ccccc2)CC1	11µM*	14%	-33%	0%	-4%
CC(=O)Nc1c(O)nc(SCC(=O)Nc2sc3c(c2C#N)CCCCCC3)[nH]c1=O	-2%	1%	3%	0%	.
Cc1cc(C)c(S(=O)(=O)N2CCOC23CCN(S(C)(=O)=O)CC3)c(C)c1	3%	.	-6%	-1%	.
Cc1ccc(C)c(N2CCN(C(=O)CCCN3C(=S)NC(C)(C)CC3C)CC2)c1 (stereo unspecified)	?	-5%	-34%	-1%	16µM*
CC1(Oc2cnc(Cl)c3ccccc23)CCN(Cc2ccc(OC(F)(F)F)cc2)C1 (stereo unspecified)	?	.	-47%	12%	.
CC1(C(=O)NS(=O)(=O)c2cccc(Cl)c2)CCN1C(=O)C1CC1 (stereo unspecified)	0%	.	-1%	0%	.
CCCCCCCCC(=O)N/N=C/c1cccc(Br)c1	-7%	-12%	-43%	0%	21µM*
c1ccc(-c2ccc(-c3nc(-c4ccccn4)no3)cc2)cc1	-6%	-6%	7.1µM*	-2%	?
Cc1ccc(S(=O)(=O)NCC(=O)N(CC(=O)NCc2ccco2)Cc2ccco2)cc1	-2%	-1%	-3%	0%	9%
CCCCCN(C(=O)CCC(=O)OCc1ccc(C(C)(C)C)cc1)c1c(N)n(CCCC)c(=O)[nH]c1=O	?	-12%	-95%	3%	13µM*
Cc1ccc(-n2c3nc(=O)n(C)c(=O)c-3cc3ccccc32)cc1	3%	1%	-2%	-1%	-8%
CCOC(=O)c1ccc(N2C(=O)c3n[nH]c(-c4ccco4)c3C2c2ccc(O)c(OC)c2)cc1 (stereo unspecified)	10µM*	3%	-69%	13%	?
Cc1onc(-c2ccccc2Cl)c1C(=O)OCC(=O)Nc1cccc(S(=O)(=O)N2CCOCC2)c1	-5%	-7%	5%	0%	18µM*
COC(=O)c1sccc1NC(=O)c1ccco1	-1%	1%	7%	11µM*	-1%
SMILES	TGFb SMAD3 inh	A549 tox	HepG2 tox	Nrf2 activator	Nrf2 block
Nc1cc(=O)[nH]c(SC/C=C/c2ccccc2)n1	-2%	-1%	-3%	5%	-20%
CCCN(CCC)S(=O)(=O)c1ccc(C(=O)Nc2nnc(CSC)o2)cc1	2%	-18%	6%	0%	9.2µM*
COc1ccc2c(c1)CCc1c(C(=O)Nc3c(C)nn(Cc4ccc(Cl)cc4)c3C)noc1-2	-4%	-2%	-1%	0%	-13%
CN1C[C@@H]2C(c3ccc(Cl)nc3)C3(c4ccc(C#N)cc4)CC2(C3)[C@H]1c1ccccc1 (stereo partly specified)	?	-3%	-20%	4%	8%
COc1ccccc1OCCSc1nc(-c2ccc(C(C)(C)C)cc2)nc2cc(=O)[nH]n12	?	12%	-55%	0%	?
Cc1ccc(-n2cc(CNC(C)c3cnn(C)c3C)c(-c3ccc(F)cc3)n2)cc1 (stereo unspecified)	13µM*	1%	-73%	6%	-3%
COc1cccc(CNC(=O)c2cc(Sc3cccc(Cl)c3)nc3ccccc23)c1	1%	18%	-12%	1%	.
CCOC(=O)c1cn(CC)c2cc(Cl)c([N+](=O)[O-])cc2c1=O	6%	-2%	-7%	7%	17%
CCOc1ccc(-c2cc(C(=O)NCCCn3ccnc3)c3cc(Br)ccc3n2)cc1	14µM*	-29%	-92%	?	?
CC/C(=N\NC(N)=O)c1ccc(OC(F)F)cc1	14%	1%	2%	0%	11%
COc1ccc(NC(=O)/C(=C\c2ccco2)NC(=O)c2ccco2)cc1	6%	5%	-13%	6%	1%
CNc1nc2c(c(=O)n(C)c(=O)n2C)n1Cc1ccccc1	0%	-16%	-1%	1%	7.3µM*
COc1ccc(C(=O)c2coc3c2C(=O)C(=O)c2ccccc2-3)cc1	?	-1%	-33%	22%	5%
Cc1cccc(C(=O)Nc2ccc(-c3nc4cc(C(C)C)ccc4o3)cc2)c1	?	2%	-42%	5%	15µM*
CC(CCc1ccccc1)NC(=O)CNC(=S)N(Cc1cccs1)C1CCCC1 (stereo unspecified)	?	?	2%	4%	15µM*
Cc1ccc(-c2nc3sc(C(N)=O)c(N)c3c3c2CCCC3)cc1	?	-5%	-4%	-1%	?
COc1cccc(OCCn2cc(C=O)c3ccccc32)c1	3.5µM*	3%	-31%	2%	6%
Cc1ccccc1NC(=S)NCCSc1ccc(Cl)cc1	0%	-21%	-6%	-1%	23µM*
CCN(C(=O)CSc1nnc(-c2ccco2)n1C)c1c(N)n(Cc2ccccc2)c(=O)[nH]c1=O	10%	0%	4%	0%	4%
Fc1ccc(CSc2ccc3nnc(-c4cccnc4)n3n2)cc1	-2%	-1%	1%	0%	9.2µM*
